Source: PubChem (National Center for Advancing Translational Sciences (NCATS))
PNC assembly inh: inhibitors of perinucleolar compartment assembly; activity change (PNC), negative = inhibition, % at 10 µM; PC3M PTB-GFP, PNC prevalence imaging, 16 h; stronger effect = lower value; 140,000 compounds, 3.1% hits;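 active = readout at or below -70, meaning at least 70% loss of cells showing the perinucleolar compartment, a nuclear body marking cancer cells; inconclusive = readout between -30 and a set limit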;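 note: plate controls were DMSO wells for no effect and camptothecin positive control wells for full effect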
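PC3M cells stably expressing PTB-GFP, 750–1000 cells/well, treated 16 h at 37 °C with compound (23 nl of library stock), in duplicate. After paraformaldehyde fixation and Hoechst stain, imaged at 20x; PNC prevalence scored by image analysis.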
ALDH1A1 block: ALDH1A1 (human) enzyme inhibition | Purified ALDH1A1, NADH fluorescence, propionaldehyde substrate | AID 1030 | Potency, µM (series often up to 75.3 µM), without a hit: at the highest dose activity, negative = inhibition, most hits filed as inhibitors | 220,000 compounds, 7.3% hits | P00352;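 note: potency is the fitted concentration of half-maximal effect; plate controls were no enzyme wells and a reference inhibitor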
Target sequence (P00352 whole entry, looked up): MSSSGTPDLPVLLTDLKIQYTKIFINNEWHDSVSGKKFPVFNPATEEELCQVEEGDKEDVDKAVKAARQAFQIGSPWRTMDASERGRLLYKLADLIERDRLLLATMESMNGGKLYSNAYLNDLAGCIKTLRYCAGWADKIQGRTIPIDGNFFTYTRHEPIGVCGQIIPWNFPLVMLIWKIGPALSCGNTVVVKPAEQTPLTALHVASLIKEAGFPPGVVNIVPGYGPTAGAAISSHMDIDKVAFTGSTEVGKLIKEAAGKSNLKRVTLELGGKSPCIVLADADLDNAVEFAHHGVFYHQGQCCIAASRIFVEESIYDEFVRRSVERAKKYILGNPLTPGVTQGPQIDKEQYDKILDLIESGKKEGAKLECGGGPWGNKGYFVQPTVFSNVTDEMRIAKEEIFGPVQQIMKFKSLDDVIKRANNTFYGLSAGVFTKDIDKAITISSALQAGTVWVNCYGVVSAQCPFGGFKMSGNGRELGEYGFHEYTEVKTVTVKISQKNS
HPGD inh: inhibitors of human 15-hydroxyprostaglandin dehydrogenase (HPGD); P15428; 150,000 compounds, 4.3% hits; Potency, µM, for inactives: top-dose activity change, negative = inhibition, actives largely listed as inhibitors; purified HPGD, NADH fluorescence kinetic, PGE2 substrate; note: potency is the fitted concentration of half-maximal effect
Target sequence (P15428 whole entry, looked up): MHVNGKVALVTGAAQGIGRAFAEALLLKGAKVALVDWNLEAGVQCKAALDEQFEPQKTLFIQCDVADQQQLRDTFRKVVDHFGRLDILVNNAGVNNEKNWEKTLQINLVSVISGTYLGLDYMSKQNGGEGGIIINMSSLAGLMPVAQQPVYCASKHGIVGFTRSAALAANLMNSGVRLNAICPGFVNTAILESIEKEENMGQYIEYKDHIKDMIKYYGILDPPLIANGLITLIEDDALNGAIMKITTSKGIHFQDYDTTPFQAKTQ
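20 nM HPGD preincubated 15 min at room temperature with compound in 50 mM Tris-HCl pH 8, 0.01% Tween 20. Started with 1 mM NAD+ and 30 uM prostaglandin E2; NADH fluorescence (360/450 nm) read 5 times over 30-s intervals, last minus first.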
IMPase inh: cell-permeable inhibitors of inositol monophosphatase (IMPase); inhibition (IP1 accumulation), % at 46.1 µM; CHO-M1 cells, IP1 accumulation, HTRF TR-FRET ratio; 120,000 tested, under 10 active; active = well fitted curve in the direction sought with a large enough effect in the signal ratio, not every such curve was filed as active; inconclusive = small, poorly fitted or top-dose-only effect, or a change in a side signal; inactive = no such curve, though single readings can be large or run the other way; the % refers to the signal ratio;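 note: cells stimulated with carbachol in lithium chloride buffer; plate controls were DMSO basal wells for no effect and reference inhibitor wells for full effect; higher means more IMPase inhibition seen as more IP1 and lower FRET ratio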
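CHO-M1, 2000 cells/well, cultured 16–30 h; cpd up to 46 uM; carbachol (50 uM solution, stimulation buffer w/ 50 mM LiCl, pH 7.4), 30 min 37C; IP-One TR-FRET, 10 min RT; Ex 320/Em 665, 620; Hill-fit AC50.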
IMPase Li inh: IMPase inhibition in cells with lithium potentiation; CHO-M1 cells, IP1 TR-FRET (IP-One), carbachol + lithium; Potency, µM (top dose mostly 59.4 µM), inactives show at the top dose activity, negative = IMPase inhibition, usual class: inhibitors; 210,000 compounds, 0.35% hits; active = well fitted inhibition curve with a large enough effect; inconclusive = small, poorly fitted or top-dose-only effect; inactive = no such curve, though single readings can be large or run the other way;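 note: IP1 builds up when IMPase is blocked and the TR-FRET signal falls; potency is the fitted concentration of half-maximal effect; plate controls were basal vehicle for no effect and high inhibitor control for full effect; nearly all actives have a fitted effect of over 50% in size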
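CHO-M1, 2000 cells/well, 16–30 h culture; cpd + low Li+, 30 min 37C; lysis with d2-IP1/Eu-anti-IP1 Ab, 10 min RT; TR-FRET 665/620 ratio and 620 channel; AC50 via Hill.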
* marks the source's active call; other numbers are inactive results; ! = not confirmed by another sample; [ ] = remark or other dose. Most compounds without a hit are left out; they make up all but 11% or so of the library. Unless noted, calls come from the whole dose curve; as a rule, active = well fitted inhibition curve with a large enough effect (not every such curve was filed as active); inconclusive = small, poorly fitted or top-dose-only effect, or another doubt; inactive = no such curve, though single readings can be large or run the other way. Unless noted, % is set by controls: 0 for no effect and ±100 for the full control effect.

Screening CCO[C@H]1OC(C(=O)O)=C[C@@H](C2CC2)[C@@H]1CCCO returned ALDH1A1 block 7.1% and IMPase Li inh -5.7%.
Screening CCOC(=O)N1CCN(C(=O)c2ccc3nc(N4CCCCC4)sc3c2)CC1 returned PNC assembly inh 54.1, ALDH1A1 block -3.0%, HPGD inh -22.9%, IMPase inh 5.4 and IMPase Li inh 5.8%[38.3 µM].
COc1ccc(C(=O)N/N=C\c2coc3ccccc3c2=O)cc1 was read as ALDH1A1 block 3.55µM*.
`CC(=O)c1ccc(NS(=O)(=O)Cc2ccc(Cl)cc2)cc1` gave PNC assembly inh 5.3, ALDH1A1 block -7.8%, HPGD inh -11.0%, IMPase inh 3.3 and IMPase Li inh 37.7%[38.3 µM].
Screening CC(C)=CCNc1ncnc2c1c(C#N)cn2[C@H]1O[C@@H](CO)[C@@H](O)[C@@H]1O returned ALDH1A1 block -7.8%[13.5 µM], HPGD inh -4.7% and IMPase Li inh 2.1%.
Cc1ccc(NC(=S)N(Cc2ccco2)C2CCN(C(C)C)CC2)cc1 was read as PNC assembly inh -15.6, ALDH1A1 block inconclusive, HPGD inh -4.4%, IMPase inh 3.4 and IMPase Li inh 1.0%.
COc1ncnc2c1oc1nc(CC(C)C)c3c(c12)CC(C)(C)OC3 was read as PNC assembly inh -5.3, ALDH1A1 block 1µM*, HPGD inh -9.4%, IMPase inh 3.7 and IMPase Li inh 6.9%[38.3 µM].
Screening Clc1cccc(-c2nnc3sc(-c4ccc5c(c4)OCO5)nn23)c1 returned PNC assembly inh 6.1, ALDH1A1 block 20µM* and IMPase inh 5.0.
Screening COc1cc(C#N)c(NC(=O)CN2CCN(CCO)CC2)cc1OC returned ALDH1A1 block 0.2% and IMPase Li inh -5.9%.
For NC(=O)COc1ccc(-c2noc(COc3ccc(Cl)cc3)n2)cc1 the results were IMPase inh 4.0.
Screening COc1cccc(CSc2nc3ccccc3cc2C=O)c1 returned PNC assembly inh inconclusive, ALDH1A1 block inconclusive, HPGD inh 12.6µM*, IMPase inh 5.0 and IMPase Li inh 15.0%[38.3 µM].
For S=C(Nc1ccc(Cl)cc1Cl)Nn1cnnc1 the results were PNC assembly inh inconclusive, ALDH1A1 block 4.5%, HPGD inh 7.94µM* and IMPase Li inh 6.6%.
`COC(=O)c1ccc(C2/C(=C(/O)c3ccc(OC)cc3)C(=O)C(=O)N2c2cc(C)on2)cc1` (stereo not given) gave PNC assembly inh inconclusive, ALDH1A1 block 12.6µM*, HPGD inh inconclusive, IMPase inh -6.9 and IMPase Li inh 10µM*.
For Cc1ccc2c(c1)C(=O)C(=O)N2CCCOc1ccccc1 the results were ALDH1A1 block 0.112µM* and IMPase Li inh 10.9%.
O=C(Nc1ccc(S(=O)(=O)N2CCOCC2)cc1)c1ccc2c(c1)S(=O)(=O)c1ccccc1C2=O was read as ALDH1A1 block 13.3% and IMPase Li inh -3.6%.
For CC(=O)NC1C(O)C[C@@](O)(C(=O)O)OC1[C@@H](O)C(O)CO (stereo not given in full) the results were ALDH1A1 block 4.6%, HPGD inh 2.1% and IMPase Li inh 8.5%.
CCC1CCC2(CC1)NNC(=S)NN2 was read as PNC assembly inh -25.1, ALDH1A1 block 7.51µM*, HPGD inh 10µM*, IMPase inh -3.7 and IMPase Li inh 7.7%[38.3 µM].
Screening Cc1onc(-c2ccc(Cl)cc2)c1-c1ccnn1S(=O)(=O)c1cccc(C(F)(F)F)c1 returned ALDH1A1 block 3.2%.
COc1cc(OC)c(NC(=O)CCc2ccccc2)cc1Cl was read as PNC assembly inh -29.9, ALDH1A1 block -5.8%, HPGD inh 15.8µM*, IMPase inh 1.3 and IMPase Li inh 3.2%[38.3 µM].
For COc1ccccc1C1C(C(=O)Nc2ccccc2)=C(C)Nc2nc(-c3ccccc3)nn21 (stereo not given) the results were IMPase inh 9.1.
For CCOC(=O)C1CCCN(C/C(O)=C(\C#N)c2nc(-c3ccccc3)cs2)C1 (stereo not given) the results were PNC assembly inh -18.1, ALDH1A1 block 31.6µM*, HPGD inh -23.7%, IMPase inh 2.9 and IMPase Li inh 3.1%.
`O=C(CSc1ccc(F)cc1)N1CCC(c2nc3ccccc3s2)CC1` gave PNC assembly inh -17.4, ALDH1A1 block 7.08µM*, HPGD inh -21.2%, IMPase inh 4.2 and IMPase Li inh 51.5%[38.3 µM].
`NCC[C@H]1CCC[C@H](CCN)N1` gave IMPase inh -0.8.
Screening N#CC(=C(/N)Sc1ccccc1N)/C(C#N)=C(/N)Sc1ccccc1N returned HPGD inh 28.2µM*, IMPase inh 2.6 and IMPase Li inh 18.2%.
Screening CC1(C)C(=O)Nc2ccccc2N1C(=O)Cn1ncc(Cl)c(Cl)c1=O returned ALDH1A1 block 1.12µM*.
`COC(=O)[C@@]1(Cc2ccc(OC)cc2)[C@H]2c3cc(C(=O)N(C)C)n(Cc4ccc(C)o4)c3C[C@H]2CN1C(=O)c1ccccc1` gave ALDH1A1 block inconclusive, HPGD inh 25.1µM* and IMPase Li inh -1.0%.
Screening Oc1cc2c(cc1O)C1c3ccc(O)c(O)c3OCC1(O)C2 (stereo not given) returned ALDH1A1 block 11.2µM*!, HPGD inh 1.12µM* and IMPase Li inh 4.3%.
S=c1[nH]nc(-c2ccccn2)n1/N=C/c1c(Cl)cccc1Cl was read as ALDH1A1 block 17.8µM*.
COc1ccc(C(=S)N2CCOCC2)cc1OS(=O)(=O)c1ccccc1[N+](=O)[O-] was read as PNC assembly inh 104.4, ALDH1A1 block 11.2µM*, HPGD inh 31.6µM* and IMPase Li inh -7.3%.
`CC[n+]1ccc(C[n+]2ccccc2)c2ccccc21` gave PNC assembly inh -82.3*, ALDH1A1 block 18.9µM*, HPGD inh inconclusive and IMPase Li inh 3.4%.
`COc1ncc2nc(-c3ccc(Cl)cc3)c(=O)n(Cc3cccs3)c2n1` gave ALDH1A1 block inconclusive and IMPase Li inh -4.5%.
